# Hits are enriched below; roughly 15% of the tested compounds scored in any of these assays.
# Sm TGR block – blocks Schistosoma mansoni thioredoxin glutathione reductase | purified TGR, DTNB reduction, TNB absorbance 405 nm | Potency, µM (top dose mostly 114 µM), actives largely listed as inhibitors | 360,000 tested, 3% active; also: nearly all actives have a fitted effect of over 60% in size
#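 TGR 20 nM + NADPH 100 uM (dispensed conc.), cpd preinc 15 min RT; start with NADPH (500 uM addition) then DTNB (15 mM addition). Kinetic TNB absorbance, 405 nm filter. Four-parameter Hill fit across titration.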
# HCV inhibitor – HCV inhibition; Huh7.5.1 HCVcc-Cre infection, luciferase reporter, 44 h; 340,000 tested, 3.4% active; Potency, µM (titrated, usually from 41.8 µM), usual class: inhibitors; AID 651820
#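 Luciferase read-out (15 sec integration) after a 15 min room-temperature substrate step quantifies HCVcc-Cre infection. Cells, 1,000 per well, had compound added 4 h post-plating, then virus at ~0.5 moi, and were cultured 44 h.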
# HCMV antiviral – inhibitors of human cytomegalovirus. HFF cells, HCMV-luciferase reporter, 72 h; stronger effect = lower value. 410,000 tested, 4.5% active. activity change, negative = inhibition, % at 57.5 µM; in the data active = activity change below about -60%; inconclusive = no clear call, values can overlap the other calls; inactive = above about -39%
#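 Inhibition of viral replication was scored as loss of reporter luminescence in HFFs infected with HCMV-luciferase (MOI 1 PFU/cell) for 72 h; compounds tested at 2 doses, normalized to buffer and Salinomycin controls.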
# Pf growth 48h – P. falciparum growth inhibition at 48 hours (one generation); P. falciparum luciferase growth in erythrocytes, 48 h; Potency, µM (series often up to 28.7 µM), most hits filed as inhibitors; 310,000 tested, 5.9% active
#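 Compounds are pin-transferred into medium, infected erythrocytes (2% hematocrit, 0.1% parasitemia final) are added, and plates sit one parasite generation at 37 C in 5% CO2. Detection reagent is then added and luminescence measured.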
# SARS PLP yeast – SARS-CoV PLP inhibition in yeast; Potency, µM (series often up to 32.9 µM), usual class: activators; AID 485353; S. cerevisiae expressing SARS-CoV PLpro, growth rescue; 330,000 tested, 0.19% active; calls by dose curve; also: nearly all actives have a fitted effect of over 55% in size
# Pf growth 96h – P. falciparum growth inhibition at 96 hour, primary screen for plastid delayed-death inhibitors; Potency, µM (doses to about 28.7 µM), most hits filed as inhibitors; AID 504834; P. falciparum luciferase reporter growth, 96 h; 320,000 tested, 6.9% active
#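 Two-generation exposure (96 h) targets delayed-death phenotype. Reporter parasites carrying integrated firefly luciferase, in red cells at 2% hematocrit and 0.05% parasitemia final, kept at 37 C, 5% CO2; luminescence loss indicates inhibition.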
# Numbers stand for hits; n = inactive; u = inconclusive; x = no result given; ! = not active in a repeat; [ ] = remark or other dose. Unless noted, calls follow the shape of the dose curve; as a rule, active = well fitted curve in the direction sought with a large enough effect; inconclusive = small, poorly fitted or top-dose-only effect, or another doubt; inactive = no such curve, though single readings can be large; an effect the other way counts as inactive or inconclusive.
SMILES,Sm TGR block,HCV inhibitor,HCMV antiviral,Pf growth 48h,SARS PLP yeast,Pf growth 96h
O=c1c2ccccc2nc(-c2ccco2)n1-c1ccncc1,u,n,n,n,n,u
O=C(NC1CCCCCC1)C1c2ccccc2C(=O)N1CCCN1CCOCC1 (stereo not drawn),n,n,n,n,n,13.1µM
COc1ccc(Cc2nc3ccccc3[nH]2)cc1OC,n,u,n,n,n,u
COc1ccc(CN(C(=O)c2ccccc2F)C2CCS(=O)(=O)C2)cc1 (stereo not drawn),n,x,n,x,x,x
CCOC(=O)C1(S(=O)(=O)c2ccc(Cl)cc2)CCN(Cc2ccc(Cl)cc2)CC1,n,u,n,u,n,n
O=C(Nc1cccn(Cc2c(Cl)cccc2Cl)c1=O)c1ccc(Cl)cc1Cl,n,11µM,-97,u,n,n
CCOC(=O)C1(CC2CC2)CCN(Cc2cc(Cl)c(O)c(OC)c2)CC1,n,n,n,u,n,0.37µM
COc1cc(CC(=O)OCC(=O)NCc2ccco2)cc(OC)c1OC,x,n,n,x,n,x
CC1Cc2ccccc2N1CC(=O)N(C)c1c(N)n(Cc2ccccc2)c(=O)[nH]c1=O (stereo not drawn),n,n,n,u,n,u
CN1C[C@H](CNC(=O)OCc2ccccc2)C[C@@H]2c3cccc4c3c(cn4C)C[C@H]21,n,u,n,10µM,n,2.9µM!
CN1CCN(C(=S)NC(=O)c2ccccc2Cl)CC1,n,n,n,n,n,n
CC(C)CC(=O)Nc1nnc(SCC(=O)Nc2nccs2)s1,n,x,-63,n,n,n
CC(=O)Nc1cccc(C(=O)OC(C(=O)c2ccc(C)c(C)c2)c2ccccc2)c1 (stereo not drawn),n,u,n,u,n,10µM
Cc1cc(C(=O)NC2CCCc3c2cnn3-c2ccc(C(C)(C)C)cc2)n[nH]1 (stereo not drawn),n,11.2µM,u,n,n,n
O=S(=O)(c1ccc(=S)[nH]c1)N1CCCC1,x,n,n,x,n,x
CCc1cccc(CC)c1NC(=O)c1cccc(S(=O)(=O)N2CCN(C)CC2)c1,n,x,x,n,n,n
COc1ccc2c(c1)c1c(c(=O)n(CCc3ccccc3)c(=O)n1Cc1ccc(F)cc1)n2C,n,x,n,x,x,x
CC1(C(=O)NS(=O)(=O)C2CC2)CCCN(C(=O)c2ccc3ccccc3c2)C1 (stereo not drawn),x,x,n,x,x,x
CCN(CC)S(=O)(=O)c1ccc(C)c(NC(=O)COC(=O)CCC(=O)c2cccs2)c1,n,n,n,n,n,n
CN(C)CCOC(=O)NCC12CC3CC(CC(C3)C1)C2,n,n,n,n,n,n
CC12CCC(=O)N1C(C(=O)N1CCN(S(=O)(=O)c3ccc(Br)cc3Cl)CC1)CS2 (stereo not drawn),n,u,u,u,n,u
CCCC[C@H](CN[C@@H](CNC)[C@H](C)CC)NCCC12CCC(CC1)C2,n,u,-97,u,n,2.6µM
O=C(NCc1ccccc1Cl)c1nnc(CS(=O)(=O)c2ccccc2)o1,n,n,-99,5.2µM,n,n
Cc1ccc(-c2nc(CNC(=O)NC3CCCCC3)c(C)o2)cc1,n,x,n,x,x,x
Cc1ccc(C)c(-n2nnnc2Sc2nnnn2-c2ccccc2)c1,n[11.4 µM],11µM,-97,x,n,n
SMILES,Sm TGR block,HCV inhibitor,HCMV antiviral,Pf growth 48h,SARS PLP yeast,Pf growth 96h
O=C(NCC1(c2ccccc2)CCCC1)C(=O)NCC1(c2ccccc2)CCCC1,39.8µM,n,n,n,n,n
Cc1cc(-c2nn(-c3ccccc3F)cc2CN2CCC(C(N)=O)CC2)c(C)s1,44.7µM,n,n,n,n,8.28µM
CC1=C(C(=O)OCCBr)C(c2cccc3ccccc23)NC(=O)N1 (stereo not drawn),39.8µM,n,n,x,n,u
O=C(O)c1ccc(S(=O)(=O)NC2CCCc3ccccc32)cc1 (stereo not drawn),n,u,n,n,n,n
CC1CCCN(C(=O)c2ccc(CNc3c(N4CCCCC4)c(=O)c3=O)cc2)C1 (stereo not drawn),n,n,n,x,n,n
Cc1nnc2sc(SCC(=O)N3CCCCC3)nn2c1=O,n,n,n,2.6µM,n,0.83µM
CCCC(=O)N1CCC1(C)C(=O)NS(=O)(=O)c1cccc(Cl)c1 (stereo not drawn),x,x,n,x,x,x

# Bioassay records as filed in PubChem BioAssay.
